# In PubChem BioAssay AID720618 (Broad Institute, 2013):
# Inconclusive results are not listed. Calls of active or inactive are those of the source. No rule for the calls is given here.
# Assay: caspase-3/7 apoptosis induction in HeLa, late-stage follow-up, mechanism study for HRAS target identification, cell-based, caspase 3/7 luminescence, several timepoints, dry powder (AID 720618)
# Details: max activity: measured here: caspase 3/7, second timepoint, at 35 µM, stronger effect = higher value
structure (smiles),measurement,value
Cc1onc(C(=O)N2CCN(C(c3ccc(Cl)cc3)c3ccc(OCCOCCOCCNC(=O)OC(C)(C)C)cc3)CC2)c1[N+](=O)[O-] (configuration not stated),max activity,35.4%
same,outcome,inactive
